# A selection: hits, their analogues and other compounds. The true share with any hit is near 3.3%.
# PNC inhibitor = perinucleolar compartment assembly inhibition; AID 2417; activity change (PNC), negative = inhibition, % at 10 µM; PC3M PTB-GFP, PNC prevalence imaging, 16 h; hits give low values; actives 3.1% (n = 140,000);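 active = readout at or below -70, meaning at least 70% loss of cells showing the perinucleolar compartment, a nuclear body marking cancer cells; inconclusive = readout between -30 and a set limit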;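 also: plate controls were DMSO wells for no effect and camptothecin positive control wells for full effect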
#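 Read-out is percentage of cells bearing a perinucleolar compartment, from automated 20x imaging of fixed, Hoechst-stained PC3M PTB-GFP cells. Cells were seeded 4 h, then exposed 16 h to compound (23 nl of library stock) in duplicate plates.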
# HTT cytoprotect = Huntington cell model cytoprotection by ATP luminescence; PC12 HTT-Q103 induced, cytoprotection, ATP luminescence, 40 h; Potency, µM (series often up to 56.4 µM), inactives show cytoprotection (ATP increase), most hits filed as activators; actives 0.14% (n = 230,000); AID 1471; also: potency is read from the fitted curve at half-maximal effect; % of control where 0% means no effect; nearly all actives have a fitted effect of over 45% in size
#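 Compounds were screened for protection of PC12 cells against cell death after tebufenozide induction (100 nM final) of mutant Huntingtin exon 1 (Q103) fused to GFP.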
# IMPase inh = IMPase inhibition in cells. P97697. 120,000 tested, under 10 active. CHO-M1 cells, IP1 accumulation, HTRF TR-FRET ratio. AID 901. inhibition (IP1 accumulation), % at 46.1 µM; active = well fitted curve in the direction sought with a large enough effect in the signal ratio, not every such curve was filed as active; inconclusive = small, poorly fitted or top-dose-only effect, or a change in a side signal; inactive = no such curve, though single readings can be large or run the other way; the % refers to the signal ratio;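 also: cells stimulated with carbachol in lithium chloride buffer; plate controls were DMSO basal wells for no effect and reference inhibitor wells for full effect; higher means more IMPase inhibition seen as more IP1 and lower FRET ratio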
#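 CHO-M1 cells (CHO stably expressing M1 receptor), compound up to 46 uM final, stimulated with carbachol (50 uM as added) in buffer with 50mM LiCl, pH 7.4, 30 min at 37C. Cytosolic IP1 read by TR-FRET; AC50 from Hill fits.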
# NPSR antagonist = blocks cAMP signaling of the human neuropeptide S receptor | Q6W5P4 | CHO-NPSR cells, cAMP TR-FRET, antagonist mode | Potency, µM (series often up to 38.3 µM), for the others: top-dose activity change, negative = inhibition, usual class: inhibitors | actives 1% (n = 220,000); also: potency is read from the fitted curve at half-maximal effect; % is scaled to controls: 0 for no effect and ±100 for the full control effect; nearly all actives have a fitted effect of over 50% in size
# Target sequence (Q6W5P4 whole entry, looked up): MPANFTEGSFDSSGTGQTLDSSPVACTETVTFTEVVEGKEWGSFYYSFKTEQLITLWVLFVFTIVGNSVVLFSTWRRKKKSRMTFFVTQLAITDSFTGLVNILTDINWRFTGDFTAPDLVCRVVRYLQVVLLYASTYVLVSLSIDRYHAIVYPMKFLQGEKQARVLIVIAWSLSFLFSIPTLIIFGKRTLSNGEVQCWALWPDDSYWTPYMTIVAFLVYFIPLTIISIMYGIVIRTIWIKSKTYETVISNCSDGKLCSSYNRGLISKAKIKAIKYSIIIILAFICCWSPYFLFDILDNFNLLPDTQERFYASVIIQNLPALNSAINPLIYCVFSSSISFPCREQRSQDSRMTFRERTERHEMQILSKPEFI
# HTT aggregate = inhibitors of mutant huntingtin aggregate formation in PC12 cells; PC12 HttQ103-GFP aggregates, Acumen cytometry, 40 h; AID 1688; Potency, µM (doses to about 46.1 µM), for the others: top-dose activity change, negative = inhibition, actives largely listed as inhibitors; actives 1.1% (n = 220,000); also: potency is read from the fitted curve at half-maximal effect; % is scaled to controls: 0 for no effect and ±100 for the full control effect; nearly all actives have a fitted effect of over 60% in size
#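 Inducible Q103 Huntingtin exon 1–GFP PC12 line, 1500 cells/well in phenol red free DMEM with 5% equine and 5% calf serum. Tebufenozide 100 nM induced expression; compounds titrated; aggregates quantified by cytometry.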
# ALOX12 inhib = inhibitors of human 12-lipoxygenase (ALOX12); actives 0.12% (n = 150,000); purified 12-hLO, xylenol orange hydroperoxide absorbance; Potency, µM (series often up to 57.1 µM), for inactives: at the top dose activity change, negative = inhibition, most hits filed as inhibitors; also: potency is read from the fitted curve at half-maximal effect; % is scaled to controls: 0 for no effect and ±100 for the full control effect; nearly all actives have a fitted effect of over 55% in size
#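 Hydroperoxide output read as Fe(III)-xylenol orange absorbance, 573-to-405 nm ratio, after 30 min reaction with 40 uM arachidonic acid. Enzyme: 150 nM purified human 12hLO, 15 min compound preincubation; 25 mM Hepes pH 7.0, room temperature.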
# * = called active by the depositor; ? = inconclusive; / = no result given; [ ] = dose if it differs, or a comment. Unless noted, calls follow the shape of the dose curve; as a rule, active = well fitted curve in the direction sought with a large enough effect; inconclusive = small, poorly fitted or top-dose-only effect, or another doubt; inactive = no such curve, though single readings can be large; an effect the other way counts as inactive or inconclusive.
SMILES,PNC inhibitor,HTT cytoprotect,IMPase inh,NPSR antagonist,HTT aggregate,ALOX12 inhib
COc1ccc(CCC(=O)NC2=NCCS2)cc1OC,-100*,-1%,1,-9%[46.1 µM],-11%,-3%
Cc1ccc2c(c1)-c1cc(C)nn1C(c1cc(Br)ccc1O)N2 (stereo not drawn),/,/,4,/,/,/
CCCCOC(=O)c1cccc(NC(=O)c2cc3ccccc3o2)c1,/,/,1,/,/,/
Cc1nc2sc(C(N)=O)c(N)c2c2c1CCCC2,/,-13%[10 µM],/,-16%,1.8µM*,/
CC(=O)Nc1ccc(S(=O)(=O)Oc2ccc3c(c2)C(C)=CC(C)(C)N3)cc1,-109*,16%[10 µM],/,-2%,-17%,-6%
Cc1ccc(CNc2ncnc(N)c2[N+](=O)[O-])cc1,/,6%,/,17%,4.5µM*,/
COc1ccc2nc(NC(=O)c3cccc(OCc4c(C)noc4C)c3)sc2c1,-91*,-58%,9,5%[46.1 µM],7%,?
COc1cccc(Nc2nc3ccc(C)cc3nc2-n2nc(C)cc2C)c1,/,/,9,/,/,/
Cc1cccc(C(=O)Nc2sc(C)c(-c3ccccc3)c2C#N)c1,36,-54%,0,-39%[46.1 µM],22µM*,-11%
CCOc1ccc(-c2nc(CSc3nnc(N)s3)cs2)cc1,-18,29%,11,15%[46.1 µM],14%,-2%
Cc1cc(Nc2ccccc2)n(-c2ccccc2)n1,-18,-5%,16,-13%[46.1 µM],3%,0%
Cn1c(=O)c2sccc2n2c(CCCC(=O)NCc3ccc4c(c3)OCO4)nnc12,-100*,-8%,7,-2%[46.1 µM],5%,0%
Cc1cc(C)cc(-n2nnnc2SCC(=O)Nc2cccc(NC(=O)c3ccco3)c2)c1,11,-9%,-8,-27%[46.1 µM],12%,-2%
CC(C)C[C@H](NC(=O)c1nc[nH]c1C(=O)N[C@@H](CCCCNC(=O)OC(C)(C)C)C(=O)OC(C)(C)C)C(=O)OC(C)(C)C,/,-18%[10 µM],/,10µM*,-16%[9.22 µM],/
O=c1c2cnn(-c3ccccc3)c2ncn1Cc1cccc(Cl)c1,-108*,6%,7,-16%[46.1 µM],-9%,-3%
CC(=O)Nc1ccc(OC(=O)c2ccc(Cl)cc2)cc1,-80*,/,/,10%,-4%,-3%
COC(=O)c1[nH]c2ccc(C)cc2c1NC(=O)CN1CCN(c2ccc(F)cc2)CC1,19,1.6µM*,10,?,-27%,-10%
C=C1C(=O)[C@@]23[C@H](O)C[C@@H]4C(C)(C)CC[C@H](O)[C@@]4(C)[C@@H]2CC[C@@H]1[C@H]3O,-15,/,/,-11%,2.8µM*,0%
CCOC(=O)CSc1nnc(-c2ccoc2C)n1-c1ccc(C)cc1,-100*,10%[10 µM],3,-15%[46.1 µM],-3%,3%
Cc1cc(C)c2nc(-c3ccccn3)cc(C(=O)Nc3ccc(S(=O)(=O)Nc4cc(C)on4)cc3)c2c1,60,-29%,3,10µM*,19%,3%
Cc1ccc(CNC(=O)C2CCCN(S(=O)(=O)c3c(C)noc3/C=C/N(C)C)C2)cc1 (stereo not drawn),/,-18%[10 µM],/,-11%,-1%[9.22 µM],/
O=C(CN(Cc1ccccc1)S(=O)(=O)c1ccccc1)N1CCOCC1,-101*,-1%,1,-4%[46.1 µM],1%,1%
COC(=O)C1=C(C(=O)OC)[C@@H]2N(C)c3ccccc3[C@@]23C[C@@H](C(=O)OC)N(S(=O)(=O)c2c(C)noc2C)C3=N1,/,?,/,/,/,-1%[11.4 µM]
Cc1nnc(SCc2ccc3c(c2)OCO3)s1,-21,-10%[10 µM],15,-18%[46.1 µM],12%,-2%
COc1c(CO)cc(CO)cc(CO)c1=O,/,-14%,/,/,/,/
C=CCNC(=O)COc1ccc(Br)cc1Cl,-114*,-16%,2,-3%[46.1 µM],-9%,-2%
CCC(=O)O[C@]1(C(=O)CCl)[C@@H](C)C[C@H]2[C@@H]3CCC4=CC(=O)C=C[C@]4(C)[C@@]3(F)[C@@H](O)C[C@@]21C,-12,/,/,2µM*,/,-6%
